The text below walks through data of ChEMBL document CHEMBL3988442, “University of Dundee, Small-Polar-MMV Screening Library” (2021).

For some of these results: Potency and affinity values are given separately.

Common to all, as to design: scale not given: direction of the effect not stated beside the values
Assay [1] concerns the target Protein translocase subunit SecA (Escherichia coli (strain K12)) (UniProt P10408). The assay is described as follows: Assay to Identify E. coli SecA ATPase Inhibitors. It is filed as functional. The conditions noted are these: 30 µM.
Assay [2] addresses T1, Ubiquitin-activating enzyme e1, putative (Leishmania donovani (strain BPK282A1)) (UniProt E9BSI1).
T1 sequence (whole entry): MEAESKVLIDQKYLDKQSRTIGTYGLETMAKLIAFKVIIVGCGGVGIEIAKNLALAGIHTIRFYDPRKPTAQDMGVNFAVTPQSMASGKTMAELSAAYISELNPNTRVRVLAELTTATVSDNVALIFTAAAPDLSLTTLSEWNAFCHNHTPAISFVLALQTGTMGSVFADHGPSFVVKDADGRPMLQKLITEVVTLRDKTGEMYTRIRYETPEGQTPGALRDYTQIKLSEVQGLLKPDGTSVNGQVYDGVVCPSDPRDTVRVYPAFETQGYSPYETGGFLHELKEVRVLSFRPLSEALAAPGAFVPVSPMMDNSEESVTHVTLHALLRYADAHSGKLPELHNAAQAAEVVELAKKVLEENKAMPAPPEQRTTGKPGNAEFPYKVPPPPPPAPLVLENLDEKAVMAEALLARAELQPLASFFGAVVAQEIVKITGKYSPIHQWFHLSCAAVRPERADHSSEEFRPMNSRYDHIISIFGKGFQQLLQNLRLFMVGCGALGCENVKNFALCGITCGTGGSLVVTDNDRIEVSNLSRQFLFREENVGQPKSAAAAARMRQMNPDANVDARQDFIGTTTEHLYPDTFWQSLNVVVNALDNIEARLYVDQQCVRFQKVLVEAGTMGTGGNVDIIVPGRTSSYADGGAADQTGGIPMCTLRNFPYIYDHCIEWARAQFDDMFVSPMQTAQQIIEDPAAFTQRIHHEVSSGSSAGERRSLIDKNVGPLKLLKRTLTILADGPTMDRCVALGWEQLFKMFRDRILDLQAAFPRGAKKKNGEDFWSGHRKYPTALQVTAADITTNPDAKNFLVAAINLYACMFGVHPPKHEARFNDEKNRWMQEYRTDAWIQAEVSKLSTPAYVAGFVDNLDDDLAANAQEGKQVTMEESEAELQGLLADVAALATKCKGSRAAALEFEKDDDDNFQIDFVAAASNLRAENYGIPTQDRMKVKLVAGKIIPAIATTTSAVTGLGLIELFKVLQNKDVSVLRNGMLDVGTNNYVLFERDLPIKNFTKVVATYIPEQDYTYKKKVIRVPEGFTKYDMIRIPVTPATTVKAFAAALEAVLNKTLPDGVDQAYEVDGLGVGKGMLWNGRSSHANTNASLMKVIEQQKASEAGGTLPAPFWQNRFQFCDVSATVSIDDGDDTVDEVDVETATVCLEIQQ
Nature of the assay: Leishmania donovani Ubiquitin Activating Enzyme (LdE1). The class given is functional. The conditions noted are these: 30 µM.

The target of assay [3] is AMP-activated protein kinase, AMPK (Homo sapiens) (UniProt P54646+O43741+P54619+Q9UGJ0+Q9Y478+Q13131+Q9UGI9). The assay is described as follows: AMP-dependent Kinase enzyme assay. An in vitro enzyme assay that detects ADP turnover that is directly proportional to AMPK activity. This uses naive AMPK that is activated during the assay with MK-8722. As to conditions: 30 µM. The class given is functional.

In assay [4] the target is Sialic acid-binding Ig-like lectin 9 (Homo sapiens) (UniProt Q9Y336). Nature of the assay: Hs-Siglec9 ALPHAscreen SOP 20170721. As to conditions: 10 µM. (In Alpha technology, singlet oxygen from a donor bead excites a nearby acceptor bead.)
Chain of Sialic acid-binding Ig-like lectin 9 (Homo sapiens) (Q9Y336 whole entry): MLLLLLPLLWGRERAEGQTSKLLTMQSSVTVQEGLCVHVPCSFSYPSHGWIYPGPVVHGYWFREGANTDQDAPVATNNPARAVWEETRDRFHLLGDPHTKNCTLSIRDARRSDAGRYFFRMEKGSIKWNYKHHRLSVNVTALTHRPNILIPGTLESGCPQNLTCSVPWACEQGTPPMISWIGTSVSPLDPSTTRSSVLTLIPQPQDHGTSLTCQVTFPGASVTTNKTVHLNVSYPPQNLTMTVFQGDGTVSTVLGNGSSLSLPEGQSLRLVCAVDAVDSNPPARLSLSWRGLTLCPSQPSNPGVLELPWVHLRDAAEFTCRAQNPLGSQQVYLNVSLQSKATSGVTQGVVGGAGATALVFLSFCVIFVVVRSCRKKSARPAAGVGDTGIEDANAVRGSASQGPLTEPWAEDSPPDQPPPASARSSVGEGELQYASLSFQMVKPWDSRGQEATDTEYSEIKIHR
Assay [5] concerns Trypanosoma cruzi. Nature of the assay: Trypanosoma cruzi phosphomannomutase and mannose-1-phosphate guanylyltransferase assay. It is filed as functional. The conditions noted are these: 10 µM.
Assay [6] deals with T2, Arginase-2, mitochondrial (Homo sapiens) (UniProt P78540).
T2 sequence (whole entry): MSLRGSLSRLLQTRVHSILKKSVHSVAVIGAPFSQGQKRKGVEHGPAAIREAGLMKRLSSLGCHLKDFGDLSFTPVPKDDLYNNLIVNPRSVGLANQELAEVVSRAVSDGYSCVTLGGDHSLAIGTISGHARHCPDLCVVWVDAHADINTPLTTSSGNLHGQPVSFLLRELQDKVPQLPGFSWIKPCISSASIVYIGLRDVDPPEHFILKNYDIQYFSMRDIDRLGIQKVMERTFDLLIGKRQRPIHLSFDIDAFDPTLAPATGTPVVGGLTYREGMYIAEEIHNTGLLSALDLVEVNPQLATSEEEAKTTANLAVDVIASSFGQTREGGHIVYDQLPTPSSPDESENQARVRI
Nature of the assay: in vitro enzyme assay to detect the production of urea directly proportional to the activity of Arginase II. Also: in the data most compounds retested in dose-response had high values. It is filed as functional. The conditions noted are these: 33.3 µM.

Assay [7] has as its target T3, Proteasome subunit beta (Trypanosoma cruzi) (UniProt O96673).
T3 sequence (whole entry): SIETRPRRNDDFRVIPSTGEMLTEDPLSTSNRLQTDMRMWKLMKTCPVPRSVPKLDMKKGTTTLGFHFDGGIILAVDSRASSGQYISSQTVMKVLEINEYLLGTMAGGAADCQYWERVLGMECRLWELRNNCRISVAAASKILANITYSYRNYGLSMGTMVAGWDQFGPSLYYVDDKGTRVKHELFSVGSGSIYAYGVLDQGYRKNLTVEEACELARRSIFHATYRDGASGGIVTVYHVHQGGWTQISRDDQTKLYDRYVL
Nature of the assay: Trypanosoma cruzi proteasome chymotrypsin-like activity (TcProtChymo) assay. Also: in the data most compounds retested in dose-response had high values. It is filed as functional. As to conditions: 9.37 µM.

The species named for assay [8] is Homo sapiens. The assay is described as follows: To identify inhibition of the IFN signalling (Jak-Stat) pathway via expression of an eGFP reporter gene under the control of an IFN-stimulated response element (ISRE) containing MxA promoter. As to conditions: 30 µM. It is filed as functional. Background: A reporter such as luciferase makes a cellular process visible.

Assay [9] addresses T4, Tyrosyl-tRNA synthetase, putative (Trypanosoma cruzi (strain CL Brener)) (UniProt Q4DSP6).
T4 sequence (whole entry): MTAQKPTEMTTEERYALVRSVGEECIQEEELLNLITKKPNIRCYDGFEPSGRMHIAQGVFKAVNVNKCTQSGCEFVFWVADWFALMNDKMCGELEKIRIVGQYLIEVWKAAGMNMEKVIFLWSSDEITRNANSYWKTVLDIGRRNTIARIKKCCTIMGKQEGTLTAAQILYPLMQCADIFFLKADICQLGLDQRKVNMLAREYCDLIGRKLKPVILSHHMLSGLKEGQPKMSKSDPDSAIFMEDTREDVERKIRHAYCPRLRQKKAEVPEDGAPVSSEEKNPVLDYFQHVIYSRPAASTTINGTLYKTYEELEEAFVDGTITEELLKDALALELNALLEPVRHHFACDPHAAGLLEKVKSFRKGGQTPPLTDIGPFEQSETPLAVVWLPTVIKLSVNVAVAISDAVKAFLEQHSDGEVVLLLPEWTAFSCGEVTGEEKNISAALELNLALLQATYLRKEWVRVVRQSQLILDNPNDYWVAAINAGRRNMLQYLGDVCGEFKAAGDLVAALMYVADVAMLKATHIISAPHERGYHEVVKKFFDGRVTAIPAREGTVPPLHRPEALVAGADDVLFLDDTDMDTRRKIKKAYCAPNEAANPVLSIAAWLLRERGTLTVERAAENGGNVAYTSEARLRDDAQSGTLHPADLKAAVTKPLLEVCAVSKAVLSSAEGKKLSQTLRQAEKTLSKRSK
The assay is described as follows: Trypanosoma cruzi tyrosyl tRNA synthetase (TcYRS) _High Tyrosine SOP. Also: in the data most compounds retested in dose-response had high values. As to conditions: 30 µM. The class given is functional.

Assay [10] concerns the target T4, Tyrosyl-tRNA synthetase, putative (Trypanosoma cruzi (strain CL Brener)). Nature of the assay: Trypanosoma cruzi tyrosyl tRNA synthetase (TcYRS) SOP. It is filed as functional. As to conditions: 30 µM.
The target of assay [11] is Chromo domain-containing protein 1 (Saccharomyces cerevisiae (strain ATCC 204508 / S288c) (Baker's yeast)) (UniProt P32657). The assay is described as follows: ScCHD-1 Enzyme Inhibition Assay. Also: in the data most compounds retested in dose-response had high values. The class given is functional. The conditions noted are these: 30 µM.
Chain of Chromo domain-containing protein 1 (Saccharomyces cerevisiae (strain ATCC 204508 / S288c) (Baker's yeast)) (P32657 whole entry, the tested form may be a part): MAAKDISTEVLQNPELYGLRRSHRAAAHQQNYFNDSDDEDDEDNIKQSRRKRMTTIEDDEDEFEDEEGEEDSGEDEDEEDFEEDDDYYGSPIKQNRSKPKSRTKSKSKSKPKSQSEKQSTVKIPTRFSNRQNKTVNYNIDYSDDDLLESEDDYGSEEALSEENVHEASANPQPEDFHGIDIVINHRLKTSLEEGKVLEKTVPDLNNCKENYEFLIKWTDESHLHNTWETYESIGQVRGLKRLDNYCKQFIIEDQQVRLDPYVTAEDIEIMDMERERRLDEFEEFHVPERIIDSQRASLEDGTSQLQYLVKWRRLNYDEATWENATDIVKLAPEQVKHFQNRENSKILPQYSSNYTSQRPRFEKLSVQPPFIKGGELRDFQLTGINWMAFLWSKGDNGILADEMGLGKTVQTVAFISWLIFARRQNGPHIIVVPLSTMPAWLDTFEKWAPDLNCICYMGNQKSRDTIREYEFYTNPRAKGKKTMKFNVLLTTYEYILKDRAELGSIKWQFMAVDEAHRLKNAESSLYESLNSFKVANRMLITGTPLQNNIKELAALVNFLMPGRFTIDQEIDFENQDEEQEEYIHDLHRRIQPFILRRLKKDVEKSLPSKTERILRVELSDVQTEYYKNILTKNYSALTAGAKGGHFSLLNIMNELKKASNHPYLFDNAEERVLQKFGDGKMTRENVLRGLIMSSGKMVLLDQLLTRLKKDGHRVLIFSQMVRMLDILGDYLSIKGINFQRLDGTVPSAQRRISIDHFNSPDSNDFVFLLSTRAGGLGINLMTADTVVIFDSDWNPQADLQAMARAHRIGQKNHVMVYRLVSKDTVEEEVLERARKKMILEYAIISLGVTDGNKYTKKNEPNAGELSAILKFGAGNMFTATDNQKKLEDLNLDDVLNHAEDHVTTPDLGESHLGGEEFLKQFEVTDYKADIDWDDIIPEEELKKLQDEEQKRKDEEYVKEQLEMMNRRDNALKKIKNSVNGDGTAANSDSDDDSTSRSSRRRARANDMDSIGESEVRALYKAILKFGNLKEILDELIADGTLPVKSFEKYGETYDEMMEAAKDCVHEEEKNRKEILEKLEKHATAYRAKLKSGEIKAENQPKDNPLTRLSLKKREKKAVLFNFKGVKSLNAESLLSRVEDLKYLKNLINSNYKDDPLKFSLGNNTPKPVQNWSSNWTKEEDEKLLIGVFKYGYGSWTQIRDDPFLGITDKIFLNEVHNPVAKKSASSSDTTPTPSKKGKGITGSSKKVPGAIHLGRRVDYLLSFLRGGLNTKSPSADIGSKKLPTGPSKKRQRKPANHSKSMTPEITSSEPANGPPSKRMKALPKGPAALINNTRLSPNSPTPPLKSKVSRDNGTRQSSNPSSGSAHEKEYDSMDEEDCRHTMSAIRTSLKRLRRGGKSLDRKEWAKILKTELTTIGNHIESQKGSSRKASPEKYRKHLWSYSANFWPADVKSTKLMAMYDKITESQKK

Chain of Protein translocase subunit SecA (Escherichia coli (strain K12)) (P10408 whole entry): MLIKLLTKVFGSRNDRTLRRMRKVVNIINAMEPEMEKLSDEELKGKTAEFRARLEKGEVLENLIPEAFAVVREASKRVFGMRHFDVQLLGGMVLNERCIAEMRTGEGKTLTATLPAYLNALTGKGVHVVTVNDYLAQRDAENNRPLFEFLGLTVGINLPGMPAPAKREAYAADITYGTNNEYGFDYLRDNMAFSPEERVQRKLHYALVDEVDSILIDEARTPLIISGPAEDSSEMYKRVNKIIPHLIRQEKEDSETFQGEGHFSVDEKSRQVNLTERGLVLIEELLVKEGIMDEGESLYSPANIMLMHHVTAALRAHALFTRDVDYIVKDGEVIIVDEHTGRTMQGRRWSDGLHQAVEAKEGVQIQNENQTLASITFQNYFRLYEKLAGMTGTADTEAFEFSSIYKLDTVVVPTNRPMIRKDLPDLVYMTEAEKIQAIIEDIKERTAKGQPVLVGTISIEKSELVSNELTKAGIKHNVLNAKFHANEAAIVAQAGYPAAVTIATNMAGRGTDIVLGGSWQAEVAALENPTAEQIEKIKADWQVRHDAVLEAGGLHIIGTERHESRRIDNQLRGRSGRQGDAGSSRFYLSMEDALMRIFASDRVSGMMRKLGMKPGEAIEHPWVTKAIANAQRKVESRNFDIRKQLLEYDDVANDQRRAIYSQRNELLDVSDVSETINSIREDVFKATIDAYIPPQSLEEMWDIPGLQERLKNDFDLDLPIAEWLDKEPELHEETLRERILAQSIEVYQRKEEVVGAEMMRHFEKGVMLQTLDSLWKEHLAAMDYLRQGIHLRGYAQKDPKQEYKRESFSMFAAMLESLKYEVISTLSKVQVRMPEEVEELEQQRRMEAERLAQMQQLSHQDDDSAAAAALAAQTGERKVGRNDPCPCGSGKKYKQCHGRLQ

`COCCN1CCCC(O)(CN2CCN(c3ncccc3C)CC2)C1=O` (stereo unspecified): the Percent Effect in assay [1] was 5.28%; in assay [2], -27%; in assay [3], -3.41%; in assay [4] it was 7.83%; in assay [5], -5.21%; in assay [6] it was 0.476%. Also, the Percent Effect in assay [7] was 15.3%; in assay [8], 9.99%; in assay [9], 8.99%; in assay [10] it was 12.2%; in [11], -5.83%.

`Cc1oc(C(=O)O)cc1S(=O)(=O)Nc1cc(Cl)ccc1F`: the Percent Effect in [1] is -4.85%; in assay [2], 5.2%; in assay [3], -3.17%; in assay [4], 6.3%; in assay [5] it was 0.374%; in [6], -1.42%. In addition, the Percent Effect was -6.59% in assay [7]; 2.33% in assay [8]; 3.88% in [9]; 2.44% in assay [10]; -4.3% in assay [11].

For `Cn1cc(-c2ncnc3c2CCN(C(=O)N2CCOCC2)CC3)cn1`, the Percent Effect in assay [1] is -2.9%; in assay [2] it was 0%; in [3] it was -3.79%; in assay [4], 15.2%; in [5], 3.03%; in assay [6] it was 1.24%. The Percent Effect in assay [7] is 9.53%; in [8], -0.161%; in assay [9], 1.07%; in [10], 8.64%; in [11], -11.6%.

Regarding `CS(=O)(=O)NC[C@]12COC[C@H]1CN(C(=O)c1ccccc1)C2`, the Percent Effect in assay [1] was -1.33%; in assay [2], -52%; in [3], -0.526%; in assay [4] it was 9.67%; in [5] it was -4.63%; in assay [6], 0.645%. Besides, the Percent Effect was -1.22% in assay [7]; 11.1% in [8]; -79.4% in [9]; -147% in [10]; -6.34% in [11].

For `CC(=O)c1cc(CC(=O)NCc2ccc(F)cc2)cs1`, the Percent Effect in assay [1] was -2.72%; in [2] it was 0%; in assay [3], 1.92%; in [4], 3.19%; in assay [5], 1.93%; in assay [6], -1.43%. Also, the Percent Effect in [7] was 1.72%; in assay [8] it was -0.802%; in assay [9], 4.76%; in assay [10] it was 9.76%; in [11] it was -0.261%.

Regarding `COc1ccccc1NC(=O)NCC(O)(c1ccccc1)C1CC1` (stereo unspecified), the Percent Effect in assay [1] is -6.75%; in assay [2], 11%; in [3], -22.1%; in assay [4], 33.1%; in assay [5], 7.05%; in assay [6], 7.27%. Besides, the Percent Effect in assay [7] was 12.9%; in assay [8], 7.23%; in assay [9], 0%; in assay [10], 10%; in assay [11], -6.95%.

For the compound `CCC(C)(NCC(=O)Nc1ccccc1)c1nc(C)cs1` (stereo unspecified), the Percent Effect was -2.41% in assay [1]; 2.7% in assay [2]; -4.26% in assay [3]; 30.5% in assay [4]; 2.05% in assay [5]; 18.6% in [6]. Further, the Percent Effect was -0.772% in assay [7]; -24.9% in assay [8]; 1.07% in assay [9]; 6.17% in assay [10]; 2.11% in [11].

On to `CCn1cnnc1C1CCN(C(=O)c2cnc3ccccc3n2)CC1`, for which the Percent Effect in [1] was -1.53%; in assay [2], 5.26%; in [3] it was 5.47%; in assay [4], 3.25%; in assay [5], 5.75%; in [6], -11.8%. In addition, the Percent Effect in assay [7] was 13.7%; in [8], -15.4%; in [9], 0%; in assay [10] it was 2.6%; in assay [11], 1.06%.

`CCn1ccnc1CN1CCN(Cc2ccccn2)CC1C` (stereo unspecified): the Percent Effect in assay [1] was 1.15%; in assay [2] it was 5.41%; in assay [3], -1.29%; in [4], 3.52%; in assay [5] it was -3.91%; in assay [6] it was 5.42%. Moreover, the Percent Effect amounted to 9.04% in assay [7]; 12.7% in assay [8]; 8.91% in assay [9]; 13.4% in assay [10]; 14% in [11].

As for `COc1cccc(N2CCN(CCC(=O)NC3CCCC3)CC2)c1`, the Percent Effect was -4.61% in assay [1]; 7.89% in assay [2]; 6.03% in assay [3]; 5.22% in assay [4]; -0.292% in assay [5]; -22.5% in [6]. Also, the Percent Effect was 16.6% in assay [7]; 4.41% in assay [8]; 9.57% in [9]; 13% in [10]; -4.62% in assay [11].

As to `CN(C)C(=O)C1(CCCc2ccncc2)CCCN1` (stereo unspecified), the Percent Effect in [1] is -1.15%; in [2] it was 23%; in [3], -1.94%; in [4], -4.7%; in [5], 0%; in [6] it was -3.48%. The Percent Effect in assay [7] is 26.1%; in [8] it was 4.91%; in [9], 5.38%; in assay [10], 14.3%; in assay [11], -22.2%.
